Experimental findings from ChEMBL document CHEMBL3433997, “St. Jude Leishmania screening dataset” (2016) are described below.

The target in this assay is Hexose transporter 1 (Plasmodium falciparum) (UniProt O97467). The assay is described as follows: ST_JUDE_LEISH: Cytotoxicity at 2uM final concentration against transgenic Leishmania Mexicana promastigotes LmPfHT that are glucose transport deficient and complemented with the Plasmodium falciparum hexose transporter. Activity is measured by DNA content using SYBR green in vitro. It is filed as functional.
As for `CO/C(=C\C=C\c1cc2cc(Cl)c(Cl)cc2[nH]1)C(=O)NCC(C)(C)CN(C)C`, the inhibition was found to be 2.21%.

Turning to `CCNc1nc(OCC(F)(F)F)nc(N(c2ccccc2)c2ccccc2)n1`, the inhibition was 1.48%. The result for `COc1ccccc1C1CCN(C2CCC(NC(=O)/C=C/c3cc(F)cc(F)c3)CC2)CC1` (stereo unspecified) reads -1.17%; that for `Cc1cccc(-c2ccc(NC(=O)C3CCN(Cc4cccc(O)c4)CC3)cc2)c1`, 1.99%; that for `Cc1ccc(NC(=O)Nc2ccc(I)c(OCCN(C)C)c2)cc1Cl`, 7.2%. The result for `CCOC(=O)C(CO)NC(=O)c1ccc([N+](=O)[O-])o1` (stereo unspecified) reads 2.06%; that for `CCN(CCCN1CCCCC1)c1nccc(Nc2ccc(Cl)cc2)n1`, 0.37%; that for `COc1ccccc1CCNc1ncc(F)c(N[C@@H](Cc2ccccc2)C(=O)NCCc2ccccc2)n1`, -0.37%. Regarding `Cc1cccc2nc(-c3cccc(-c4cccc(NC(=O)c5ccncc5)c4)c3)[nH]c12`, the inhibition came out at 3.01%.

Take `COc1ccc2nccc(N3CCN(CCNCc4ccc5c(n4)NC(=O)CO5)CC3)c2n1`: the inhibition was 9.11%. The result for `O=S(=O)(Nc1ccc(CCN2CCCCC2CCN2CCCC2)cc1)c1ccc(-c2ccccc2)cc1` (stereo unspecified) reads 14.3%; that for `O=C(NC1CCC(N2CCCC(OCc3ccccc3)C2)CC1)c1cc2ccccc2[nH]1` (stereo unspecified), 3.87%; that for `OC(CNCc1ccccc1OCc1ccccc1)c1cc(Br)cs1` (stereo unspecified), 3.38%.

In the case of `Cc1nc(Nc2cc(Cl)ccc2O)nc(Nc2cc(Cl)ccc2O)c1[N+](=O)[O-]`, the inhibition amounted to 3.14%. Turning to `CCc1cc(NC(=O)Nc2ccnc3ccccc23)ccc1OC`, the inhibition amounted to 17.9%. As to `CC(c1cccc(Nc2nccc(-c3c(-c4cccc(NC(=O)c5c(F)cccc5F)c4)nn4ncccc34)n2)c1)S(C)(=O)=O` (stereo unspecified), the inhibition was 1.6%.
